SENP8 block-1: blocks human SENP8 cleavage of Nedd8 substrate. inhibition, % at 20 µM. AID 602440. recombinant SENP8, Nedd8 substrate fluorescence. 360,000 compounds, 0.64% hits; in the data active = inhibition mostly above about 40%, no sharp cut-off; inactive = mostly below about 27%
SENP7 block: inhibitors of human SENP7 protease; Q9BQF6; recombinant SENP7, Z-RLRGG-aminoluciferin luminescence, 40 min; inhibition, % at 5 µM; 330,000 compounds, 1.5% hits; AID 434973;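 active = inhibition above about 50% at the single test dose, limit read from the data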;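 also: plate controls were DMSO with enzyme for no effect and no enzyme buffer wells for full effect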
SENP6 inh: SENP6 protease inhibition. Q9GZR1. Recombinant SENP6 catalytic domain, aminoluciferin luminescence. inhibition, % at 10 µM. 330,000 compounds, 1.8% hits;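 active = inhibition above about 50% at the single tested dose, limit read from the data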;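 also: plate controls were DMSO wells with enzyme for no effect and DMSO wells lacking enzyme for full effect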
Target sequence (Q9GZR1 628-1112 limits assumed): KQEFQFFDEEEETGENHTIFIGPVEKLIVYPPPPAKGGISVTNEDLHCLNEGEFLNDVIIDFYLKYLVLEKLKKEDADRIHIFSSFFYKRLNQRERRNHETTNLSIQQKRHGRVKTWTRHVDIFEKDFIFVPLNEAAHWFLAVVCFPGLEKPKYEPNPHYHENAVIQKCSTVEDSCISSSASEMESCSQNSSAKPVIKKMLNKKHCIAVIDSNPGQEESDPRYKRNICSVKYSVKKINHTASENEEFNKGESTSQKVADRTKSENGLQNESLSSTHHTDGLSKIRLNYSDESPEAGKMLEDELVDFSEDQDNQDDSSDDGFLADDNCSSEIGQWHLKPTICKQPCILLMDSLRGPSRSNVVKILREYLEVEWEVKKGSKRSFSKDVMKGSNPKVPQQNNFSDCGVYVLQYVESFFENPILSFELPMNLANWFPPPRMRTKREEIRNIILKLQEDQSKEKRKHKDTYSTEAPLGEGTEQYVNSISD
SENP8 block-2: blocks the human protease SENP8; Q96LD8; purified SENP8, Z-RLRGG-aminoluciferin cleavage, luminescence; inhibition, % at 10 µM; 330,000 compounds, 1.2% hits; in the data active = inhibition above about 50%
Platelet DG rel: modulates dense granule release in human platelets; human platelet-rich plasma, SFLLRN dense granule ATP release, luminescence; 300,000 compounds, 0.22% hits; inhibition, %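 (compounds screened at 7.5 µM in platelet-rich plasma)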; AID 1663;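 active = mean replicate score, as percent of positive control, at or above 50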
SENP8 conf: confirmation of human SENP8 protease inhibitors; shares compounds with SENP7 block; Recombinant SENP8, Z-RLRGG-aminoluciferin luminescence, 60 min; inhibition, % at 12.5 µM; 6,200 compounds, 40% hits;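 active = mean inhibition across replicates above about 50%, limit read from the data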
SENP6 confirm: human SENP6 inhibition, confirmed | recombinant SENP6, Z-RLRGG-aminoluciferin luminescence | inhibition, % at 12.5 µM | 6,200 compounds, 58% hits | AID 488915 | shares compounds with SENP7 block
SENP7 confirm: human SENP7 inhibition, confirmed; shares compounds with SENP7 block; recombinant SENP7, Z-RLRGG-aminoluciferin luminescence, 40 min; inhibition, % at 12.5 µM; 6,200 compounds, 69% hits
Casp3 SENP sel: inhibits human caspase-3 in SENP selectivity test. shares compounds with SENP7 block. purified caspase-3, Z-DEVD-aminoluciferin luminescence, 60 min. inhibition, % at 12.5 µM. 6,200 compounds, 60% hits. AID 488918;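 active = mean inhibition above about 50%, limit read from the data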;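 also: plate controls were enzyme with DMSO for no effect and wells without caspase-3 for full effect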
Target sequence (P42574 28-227 limits assumed): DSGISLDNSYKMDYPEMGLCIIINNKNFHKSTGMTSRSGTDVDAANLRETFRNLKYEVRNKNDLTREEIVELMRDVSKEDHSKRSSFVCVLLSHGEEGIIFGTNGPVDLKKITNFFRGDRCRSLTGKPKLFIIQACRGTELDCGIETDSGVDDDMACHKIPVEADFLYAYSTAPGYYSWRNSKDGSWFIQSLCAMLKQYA
Luc interf: counter-screen for SENP inhibitors: luminescence interference; shares compounds with SENP7 block; Pre-incubated SENP8/Z-RLRGG-aminoluciferin, luciferase luminescence interference; inhibition, % at 12.5 µM; 6,200 compounds, 39% hits;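 active = mean inhibition above about 50% when retested at one dose, limit read from the data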;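 also: plate controls were DMSO wells with completed reaction for no effect and substrate without enzyme for full effect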
Active calls of the source: *; / = no result shown. Hits are enriched below; roughly 2.4% of the tested compounds scored in any of these assays.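 The calls were made as follows, unless noted: active = mean inhibition above about 50% in the one-dose retest (limit read from the data); inactive = the rest.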

SMILES | SENP8 block-1 | SENP7 block | SENP6 inh | SENP8 block-2 | Platelet DG rel | SENP8 conf | SENP6 confirm | SENP7 confirm | Casp3 SENP sel | Luc interf
CCOC(=O)Nc1ccc(C)cc1NC(=O)OCC | 6.9 | 9.2 | -6.4 | -0.3 | -0.2 | / | / | / | / | /
COc1ccc(-c2nc3ccc([N+](=O)[O-])cc3o2)cc1 | 2.5 | 69.0* | 24.2 | 9.7 | -4.6 | -3.8 | 3.4 | 7.8 | 12.7 | 0.6
O=C(O)c1cccc(-n2cc(-c3cccc(C(F)(F)F)c3)cn2)c1 | 21.6 | 59.2* | 85.3* | 78.1* | -2.2 | -5.9 | 86.9* | 96.9* | 11.4 | 90.9*
CC(C)(C)OC(=O)N1CCC(c2c(C(=O)NCC3CCN(C4CCCC4)C3)cnn2-c2ccc(F)cc2)CC1 (configuration not stated) | 21.8 | 56.0* | -15.0 | -11.1 | 5.4 | -15.3 | -10.1 | -10.0 | -3.4 | -12.2
Cc1cccc(C)c1NC(=S)NCc1ccncc1 | -4.0 | 5.2 | -0.5 | -5.4 | 2.3 | / | / | / | / | /
CCOC(=O)c1cc(NC(=O)c2ccco2)ccc1N1CCOCC1 | -55.3 | -0.3 | -11.1 | -9.5 | / | / | / | / | / | /
COc1ccc(CNC(=O)c2cc(S(=O)(=O)N3CCOCC3)cn2C)cc1 | -3.9 | -15.3 | 8.6 | -9.6 | -27.6 | / | / | / | / | /
c1ccc(-c2ccccc2-c2nc(-c3ccncc3)no2)cc1 | 16.8 | 7.7 | -11.2 | 5.5 | 1.4 | / | / | / | / | /
CC(C)(c1ccccc1)c1ccc(OCc2ccc(C(=O)O)o2)cc1 | 17.7 | 12.5 | 72.6* | 60.5* | / | 5.5 | 72.7* | 73.2* | 5.8 | 78.4*
COc1ccc(NC(=O)COC(=O)CCC2CCCCC2)cc1 | 20.1 | 2.6 | 4.5 | -2.2 | / | / | / | / | / | /
COc1ccc(-c2nc3ccccc3n2Cc2ccccc2)cc1 | 1.1 | 1.4 | -6.0 | 5.4 | 2.9 | / | / | / | / | /
COc1cccc(OCc2ccc(Cl)cc2)c1C#N | 13.6 | 97.2* | 90.5* | 92.9* | 0.8 | 83.9* | 95.5* | 99.5* | 88.0* | 41.3
O=C(O)/C=C/c1ccc2ccccc2n1 | 12.5 | -0.5 | -10.1 | -4.1 | -3.0 | / | / | / | / | /
Cc1cc(Cl)ccc1NC(=O)c1ccc2c(c1)OCO2 | 19.3 | -4.6 | -8.4 | -9.8 | -1.3 | / | / | / | / | /
COc1ccc2c(c1)NC(c1ccc(N(C)C)cc1)c1cccn1-2 (configuration not stated) | -429.4 | -6.0 | -8.3 | 5.2 | -0.6 | / | / | / | / | /
Cc1ccc(-c2cc(-c3cccc(F)c3)n[nH]2)c(O)c1 | 26.4 | 43.5 | 77.8* | 40.5 | 8.2 | 74.6* | 72.4* | 87.2* | 13.2 | 18.6
CCO/C=C1\C(=O)N(c2ccccc2)C(=O)c2ccccc21 | -246.5 | -7.4 | 53.3* | 14.9 | / | 14.4 | 53.9* | 24.2 | 19.3 | -1.5
CC(=O)NCCC(=O)Nc1cc(S(=O)(=O)N2CCCCC2)ccc1Oc1ccccc1 | 4.8 | -1.5 | -14.1 | 1.3 | -4.3 | / | / | / | / | /
COc1cc(CN(CC2CCCO2)C(=O)c2ccco2)cc(OC)c1OC (configuration not stated) | 3.3 | -4.5 | 0.6 | -3.2 | -1.8 | / | / | / | / | /
CC(C)c1ccc(N=Cc2c(O)c3ccccc3oc2=O)cc1 | -146.0 | 90.7* | 85.1* | 63.0* | 3.5 | 57.6* | 60.2* | 77.0* | 42.3 | 31.0
COc1ccc(Cl)cc1Nc1nnc(-c2ccncc2)s1 | -291.9 | 95.0* | 75.6* | 50.8* | / | -14.0 | 8.9 | -4.0 | 1.3 | -6.3
Oc1ccc(C=NNc2ccccn2)c(O)c1 | -2.8 | / | / | / | / | / | / | / | / | /
Cc1ccc(/C(N)=N/OC(=O)c2ccc3c(c2)OCO3)cc1 | 1.7 | 42.3 | 71.4* | 59.9* | 0.2 | 24.2 | 43.2 | 87.0* | 80.7* | 19.7
Cc1ccc(N/C=C/C(=O)c2ccc(C)cc2)cc1 | -296.0 | 19.1 | -13.3 | -21.1 | -2.8 | / | / | / | / | /
Cc1ccc(-c2cc(NC(=O)c3ccccc3)on2)cc1 | 9.2 | 87.4* | 50.3* | 52.3* | 7.3 | 33.8 | 43.2 | 91.5* | 62.6* | 1.9
SMILES | SENP8 block-1 | SENP7 block | SENP6 inh | SENP8 block-2 | Platelet DG rel | SENP8 conf | SENP6 confirm | SENP7 confirm | Casp3 SENP sel | Luc interf
O=C(N/N=C/c1c(Cl)cccc1Cl)c1n[nH]c2c1CCCC2 | 13.2 | 70.8* | 28.3 | 67.9* | 0.3 | 13.3 | 71.5* | 92.4* | 79.8* | 6.7
c1cc2c(cc1C1=NNC(=NC3CC3)SC1)OCCO2 | 6.8 | 96.7* | 97.1* | 96.3* | 74.7* | 98.3* | 99.0* | 102.2* | 98.0* | 96.0*
CC1Sc2ccc(C(=O)NCc3ccccn3)cc2NC1=O (configuration not stated) | -2.6 | 6.0 | -17.1 | 1.8 | / | / | / | / | / | /
O=C(/C=C/c1cccc(O)c1)c1ccc(N2CCOCC2)cc1 | -17.5 | 73.5* | 78.4* | 35.1 | 14.8 | -34.2 | -23.0 | -15.5 | 1.0 | 50.9*
Clc1ccsc1-c1csc(-c2cccnc2)n1 | -94.5 | 45.0 | 68.9* | 31.7 | 7.6 | 25.8 | 42.9 | 82.0* | 13.9 | 12.2
Cc1nnc(N2CCOCC2)c2nn(-c3ccccc3)c(C)c12 | -91.5 | 1.1 | -0.6 | 2.0 | 3.0 | / | / | / | / | /
CCOc1ccc(/C=C/C(=O)N(C)CC(=O)Nc2cccc(F)c2)cc1OCC | -176.3 | 4.5 | -0.8 | 11.4 | -3.3 | / | / | / | / | /
O=C(OCc1csc(-c2ccccc2)n1)C1=NN(c2ccccc2)C(=O)CC1 | -1.8 | 5.5 | -1.9 | 1.7 | / | / | / | / | / | /
CCOc1cccc(C(=O)Nc2ccc(NC(=O)c3ccccc3)c(C)c2)c1 | 26.3 | 78.1* | 78.0* | 77.1* | 11.1 | 12.5 | 23.8 | 43.0 | 86.5* | 0.9
CC1=NN(C(N)=S)C(=O)C1N=Nc1ccc(C)cc1C (configuration not stated) | / | 67.8* | 91.7* | 81.0* | -20.9 | 41.4 | 58.2* | 70.5* | 68.4* | 28.9
CC(=NCc1ccco1)c1c(C)[nH]n(-c2nc3ccccc3s2)c1=O | 14.1 | 2.1 | 64.7* | 24.1 | -3.8 | 3.3 | 2.5 | 72.8* | 49.6 | 16.9
COc1cccc(/C(C)=N/N=C(\C)c2cccc(OC)c2)c1 | 13.1 | 66.1* | 80.9* | 61.4* | 1.2 | 43.1 | 56.1* | 85.3* | 54.9* | 40.9
COc1ccc(NC(=O)c2cccc(N3C(=O)c4ccc(C(=O)Nc5ccc(OC)c(O)c5)cc4C3=O)c2)cc1O | 13.5 | -7.8 | 3.9 | 4.9 | -0.4 | / | / | / | / | /
CCC(C(=O)OCCOCCN(CC)CC)c1ccccc1 (configuration not stated) | 11.7 | 6.8 | -29.1 | -1.1 | -9.4 | / | / | / | / | /
CCCc1cc(-c2ccc3c(c2)COc2c4ccccc4nn2-3)on1 | -195.6 | 90.8* | 93.0* | 89.3* | 11.2 | 24.8 | 36.5 | 38.0 | 64.4* | 11.7
CNS(=O)(=O)c1cccc(C(=O)OCC(=O)Nc2ccc3ccccc3c2)c1 | 12.0 | 1.3 | 3.1 | 7.5 | / | / | / | / | / | /
O=C(O)c1cccc(N/N=C/c2cccc3ccccc23)c1 | -35.1 | 54.7* | 96.8* | 95.0* | -20.8 | 99.7* | 100.3* | 103.3* | 93.7* | 99.2*

High-throughput results (PubChem BioAssay)
